Test results taken from the supplement of paper PMC12645437, “Orthogonal IMiD-Degron Pairs Induce Selective Protein Degradation in Cells” (ACS Chemical Biology, 2025).
Over roughly 8,300 sequences, “log2 fold change of degron read counts, EGFP-low vs EGFP+ sorted cells (limma voom), compound-induced degradation” has its median near -1.1; the highest 2% begin near 3.2. The entries come from a sample that favours the highest values as a whole.

T1: CRBN, Q96SW2
T1 chain: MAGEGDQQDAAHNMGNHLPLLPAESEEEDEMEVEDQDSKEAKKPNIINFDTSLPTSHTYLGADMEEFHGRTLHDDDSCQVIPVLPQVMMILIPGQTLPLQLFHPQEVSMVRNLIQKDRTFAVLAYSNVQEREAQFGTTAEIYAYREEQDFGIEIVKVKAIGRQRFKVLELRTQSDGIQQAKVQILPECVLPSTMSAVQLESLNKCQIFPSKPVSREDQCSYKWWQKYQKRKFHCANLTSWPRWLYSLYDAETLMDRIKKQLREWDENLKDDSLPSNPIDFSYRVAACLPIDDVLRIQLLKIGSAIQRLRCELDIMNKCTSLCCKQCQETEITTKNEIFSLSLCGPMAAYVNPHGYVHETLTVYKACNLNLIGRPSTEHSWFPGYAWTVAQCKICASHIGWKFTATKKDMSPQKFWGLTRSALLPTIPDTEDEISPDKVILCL

B1: 46L_47L_49P_50I_52G_53F_54H_55C_67L_, Q9UKT9 (peptide)
chain: LLCPICGFHCTQKGNLLRHIKL
B2: 46F_47I_49P_50I_52G_53H_54F_55F_67L_, Q9UKT9 (peptide)
chain: FICPICGHFFTQKGNLLRHIKL
B3: 46L_47W_49P_50I_52G_53F_54T_55C_67L_, Q9UKT9 (peptide)
chain: LWCPICGFTCTQKGNLLRHIKL
B4: 46L_47Y_49P_50I_52G_53F_54T_55C_67L_, Q9UKT9 (peptide)
chain: LYCPICGFTCTQKGNLLRHIKL
B5: 46L_47E_49P_50I_52G_53F_54T_55C_67L_, Q9UKT9 (peptide)
chain: LECPICGFTCTQKGNLLRHIKL
B6: 46L_47G_49P_50I_52G_53F_54T_55C_67L_, Q9UKT9 (peptide)
chain: LGCPICGFTCTQKGNLLRHIKL
B7: 46L_47E_49E_50I_52G_53F_54T_55C_67L_, Q9UKT9 (peptide)
chain: LECEICGFTCTQKGNLLRHIKL
B8: 46L_47Q_49N_50Q_52G_53F_54I_55C_67L_, Q9UKT9 (peptide)
chain: LQCNQCGFICTQKGNLLRHIKL
B9: 46F_47V_49N_50Q_52G_53R_54T_55F_67L_, Q9UKT9 (peptide)
chain: FVCNQCGRTFTQKGNLLRHIKL
B10: 46F_47A_49D_50Q_52G_53A_54I_55F_67L_, Q9UKT9 (peptide)
chain: FACDQCGAIFTQKGNLLRHIKL
B11: 46F_47E_49E_50I_52G_53H_54H_55F_67L_, Q9UKT9 (peptide)
chain: FECEICGHHFTQKGNLLRHIKL
B12: 46F_47W_49P_50I_52G_53R_54H_55F_67L_, Q9UKT9 (peptide)
chain: FWCPICGRHFTQKGNLLRHIKL
B13: 46F_47T_49N_50Q_52G_53A_54N_55F_67L_, Q9UKT9 (peptide)
chain: FTCNQCGANFTQKGNLLRHIKL
B14: 46F_47C_49E_50Q_52G_53A_54Q_55F_67L_, Q9UKT9 (peptide)
chain: FCCEQCGAQFTQKGNLLRHIKL
B15: 46F_47F_49D_50V_52G_53A_54G_55F_67L_, Q9UKT9 (peptide)
chain: FFCDVCGAGFTQKGNLLRHIKL
B16: 46F_47I_49E_50I_52G_53R_54F_55F_67L_, Q9UKT9 (peptide)
chain: FICEICGRFFTQKGNLLRHIKL
B17: 46F_47R_49N_50I_52G_53A_54F_55F_67L_, Q9UKT9 (peptide)
chain: FRCNICGAFFTQKGNLLRHIKL
B18: 46F_47T_49E_50Q_52G_53A_54T_55F_67L_, Q9UKT9 (peptide)
chain: FTCEQCGATFTQKGNLLRHIKL

Biological target: T1, CRBN, Q96SW2
Test: log2 fold change of degron read counts, EGFP-low vs EGFP+ sorted cells (limma voom), compound-induced degradation; higher = more compound-induced degradation of the degron-EGFP fusion; degrons are variants of IKZF1/3 zinc finger 2; compound dose not given here
Conditions: Jurkat, 18 h
[1] = compound: compound 19 (5-tert-butyl-thalidomide)
[2] = compound: compound 22 (5-morpholino-thalidomide)
[3] = compound: compound 33 (diphenyl IMiD analogue)
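Note: pooled lentiviral library of zinc finger degron-EGFP fusions in mCherry-positive Jurkat cells, FACS-sorted after compound exposure, with degron abundance counted by next-generation sequencing.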

Sequence | log2 fold change of degron read counts [1] | log2 fold change of degron read counts [2] | log2 fold change of degron read counts [3] | log2 fold change of degron read counts (compound: thalidomide)
B1 | -0.42 | 0.0892 | 1.25 | 1.51
B2 | -1.6 | -2.08 | -1.13 | -1.31
B3 | 3.24 | 3.71 | 3.05 | 2.09
B4 | 3.6 | 3.63 | 2.97 | 2.63
B5 | 1.1 | 0.00767 | 2.64 | 3.38
B6 | 3.65 | 2.87 | 1.97 | 1.36
B7 | 0.26 | -0.872 | 1.66 | 2.87
B8 | -2.79 | -2.4 | -2.23 | -0.473
B9 | -2.81 | -2.9 | -2.85 | -2.6
B10 | -1.3 | -2.79 | -2.17 | -2.61
B11 | -3.57 | -3.77 | -3.12 | -3.14
B12 | 0.105 | 0.12 | -0.0382 | -0.795
B13 | -2.31 | -1.9 | -1.02 | -1.51
B14 | -0.606 | -1.61 | 0.54 | -0.701
B15 | 2.13 | 0.815 | -0.261 | -2.07
B16 | -1.91 | -1.81 | -0.249 | -0.59
B17 | -1.52 | -1.67 | -0.33 | 0.791
B18 | -2.43 | -0.729 | 0.386 | 0.407
